Consider 40 compounds from PubChem BioAssay (EPA / NIEHS).

Molecules are shown by their SMILES. Active and inactive are the calls of the source. Rule for the calls: active = hit-call score of the fitted dose curve at least 0.9, where 1 is the maximum; inactive = score below 0.9.

The assay in a line: APR_HepG2_MitoMembPot_1hr: Apredica 1-hour HepG2 Assay for Mitochondrial Membrane Potential (AID 2282675). To be noted: imaging, actives raise or lower the signal. As for the experimental part: APR_HepG2_1hr is a cell-based, multiplexed-readout assay that uses HepG2, a human liver cell line, with measurements taken at 1 hour after chemical dosing in a 384-well plate.APR_HepG2_MitoMembPot_1hr is one of 10 assay component(s) measured or calculated from the APR_HepG2_1hr assay. It is designed to make measurements of dye binding, a form of membrane potential reporter, as detected with fluorescence intensity signals by HCS Fluorescent Imaging technology.Data from the assay component APR_HepG2_MitoMembPot_1hr was analyzed into 1 assay endpoint. This assay endpoint, APR_HepG2_MitoMembPot_1hr, was analyzed with bidirectional fitting relative to DMSO as the negative control and baseline of activity. Using a type of membrane potential reporter, gain or loss-of-signal activity can be used to understand changes in the signaling. Furthermore, this assay endpoint can be referred to as a primary readout, because this assay has produced multiple assay endpoints where this one serves a signaling function. To generalize the intended target to other relatable targets, this assay endpoint is annotated to the cell morphology intended target family, where the subfamily is organelle conformation.
Cells were treated with dimethyl sulfoxide (DMSO) as a solvent control at a final concentration of 0.5% v/v or with compounds in DMSO with a resulting final DMSO concentration of 0.5% v/v. Compound treatment was done at concentrations of 0.39, 0.78, 1.56, 3.12, 6.24, 12.5, 25, 50, 100, and 200 uM in duplicate on each plate. Cells were treated with compounds for 1, 24, or 72 hr. Carbonyl […] m-chloro-phenylhydrazone (CCCP) and taxol were used as positive controls for mitochondrial function and cytoskeletal stability, respectively; DMSO served as the negative control for this experiment. Cells were fixed by the direct addition of 50 uL formaldehyde in Hank's Balanced Salt Solution (HBSS) to a final concentration of 3.7%. After incubation in the fixation medium for 30 min at room temperature (293-298 K), cells were rinsed twice with HBSS and treated with cell permeabilization buffer (16 uL of 0.5% Triton X-100) for 10 min at room temperature (293-298 K) before labeling. For mitochondrial membrane potential and mitochondrial measurements, pre-fixed cells were incubated with 50 uL of MitoTracker Red CMXRos (Invitrogen) at a concentration of 250 nM for 30 min before fixation. In the remaining cases, post-fixed cells were labeled by incubation with a multiplexed mixture of primary antibodies in HBSS for 60 min at room temperature (293-298 K) to detect immunoreactivity of c-Jun (1:500), phospho-histone H3 (1:100), phospho-histone H2A.x (1:200), p53 (1:400), alpha-tubulin (1:200) and Hoechst 33342 (2 ug/mL). Cells were labeled for multiplexed imaging on two separate plates: a) Hoechst 33342, MitoTracker Red, phospho-histone H3, and alpha-tubulin, and b) Hoechst 33342, phospho-histone H2A.x, and c-Jun. A final rinse with HBSS (50 uL) was performed before analysis. The primary and secondary antibodies for the proteins were phospho-histone H3 (rabbit anti-phospho-histone H3 and FITC-donkey anti-rabbit IgG), phospho-histone H2A.x (mouse anti-phospho-histone H2A.x and FITC-donkey anti-mouse IgG), c-Jun (rabbit anti-phospho-c-Jun and Cy3-donkey anti-rabbit IgG), p53 (sheep anti-p53 and Cy5-donkey anti-sheep IgG), alpha-tubulin (mouse anti-alpha-tubulin and Cy5-donkey anti-mouse IgG). These antibodies are available as the CellCiphr HepG2 assay kit (Millipore).Digital images of each well were captured using a Cellomics ArrayScan VTI (Thermo Scientific Cellomics) (0.8 NA objective, 0.63x optical coupler, and XF-93 filter set) at 20x magnification. The images were acquired using the autofocus feature of the ArrayScan instrument, which entails the following steps. First, the camera focuses on channel 1 (Hoechst 33342), where nuclei are identified. Second, a Z offset of 1 um is used for capturing mitochondria (MitoTracker Red). […]
Take `COC(=O)N(C(=O)N1CO[C@@]2(C(=O)OC)Cc3cc(Cl)ccc3C2=N1)c1ccc(OC(F)(F)F)cc1`: the compound was called inactive.
On the same count and under the same terms, the result for `CN=C=S` reads “inactive”.
Still for that read-out and setting: the result for `COP(=S)(OC)SCn1nnc2ccccc2c1=O` reads “inactive”; that for `COCc1cnc(C2=NC(C)(C(C)C)C(=O)N2)c(C(=O)O)c1` (stereo not given), “inactive”; that for `Cc1nc(N(C)C)nc(OC(=O)N(C)C)c1C`, “inactive”.
For `Clc1cccc(C(Cl)(Cl)Cl)n1`, the call was inactive.
In the case of `CO/N=C(/C1=NOCCO1)c1ccccc1Oc1ncnc(Oc2ccccc2Cl)c1F`, the result was inactive.
Same read-out and setting: the result for `O=c1n(Cl)c(=O)n(Cl)c(=O)n1Cl` reads “inactive”.
Take `CS(=O)(=O)c1ccc(C(=O)C2C(=O)CCCC2=O)c([N+](=O)[O-])c1`: the result was inactive.
Same read-out and setting: to `CC(C)N1C(=O)c2ccccc2NS1(=O)=O` belongs “inactive”.
On the same count and under the same terms, the result for `CCCCC(C#N)(Cn1cncn1)c1ccc(Cl)cc1` (stereo not given) reads “inactive”.
In the case of `CC(C)NC(=O)N1CC(=O)N(c2cc(Cl)cc(Cl)c2)C1=O`, the compound was called inactive.
On the same count and under the same terms, the result for `C=C(C)CN(CC)c1c([N+](=O)[O-])cc(C(F)(F)F)cc1[N+](=O)[O-]` reads “inactive”.
As to `COP(=S)(OC)Oc1ccc([N+](=O)[O-])c(C)c1`, the result was inactive.
On the same count and under the same terms, the result for `N#Cc1c[nH]cc1-c1cccc2c1OC(F)(F)O2` reads “inactive”; that for `Cc1cnc(C2=NC(C)(C(C)C)C(=O)N2)c(C(=O)O)c1` (stereo not given), “inactive”; that for `N#Cc1c(Cl)cccc1Cl`, “inactive”.
The same measure, in the same setting: to `C=CCOC(=O)C(C)(C)OC(=O)c1cc(-n2c(=O)cc(C(F)(F)F)n(C)c2=O)ccc1Cl` belongs “inactive”.
As for `CC(C)N1C(=O)N(c2ccccc2)CSC1=NC(C)(C)C`, the AC50 was 114 µM (active).
Take `CCCCC(O)(Cn1cncn1)c1ccc(Cl)cc1Cl` (stereo not given): the result was inactive.
On to `CCOc1cc(C(C)(C)C)ccc1C1COC(c2c(F)cccc2F)=N1` (stereo not given), for which the AC50 is 100 µM (active).
Turning to `O=P(O)(O)CCCl`, the compound was called inactive.
Still for that read-out and setting: to `CC1(C)CON(Cc2ccccc2Cl)C1=O` belongs “inactive”; to `CN/C(=N\[N+](=O)[O-])NCc1cnc(Cl)s1`, “inactive”.
Same read-out and setting: to `CCOP(=O)(OCC)Oc1nc(Cl)c(Cl)cc1Cl` belongs “inactive”; to `COCC(C)N(C(=O)CCl)c1c(C)csc1C` (stereo not given), “inactive”; to `COc1ccc(-c2ccccc2)cc1NNC(=O)OC(C)C`, “inactive”.
Still for that read-out and setting: the result for `Cn1c(-c2ccccc2)cc(-c2ccccc2)[n+]1C` reads “inactive”; that for `CC(C)Oc1cccc(NC(=O)c2ccccc2C(F)(F)F)c1`, “inactive”.
Turning to `OC(c1ccc(Cl)cc1)(c1ccc(Cl)cc1)C(Cl)(Cl)Cl`, the AC50 was 34.2 µM (active).
On the same count and under the same terms, the result for `Cc1ccc(N=CN(C)C=Nc2ccc(C)cc2C)c(C)c1` reads 108 µM (active).
Consider `CC(C)C1(C)N=C(c2ncccc2C(=O)O)NC1=O` (stereo not given), for which the outcome was inactive.
As for `CC(C)Nc1nc(Cl)nc(NC(C)C)n1`, the compound was classed as inactive.
With `COP(=O)(OC)O/C(C)=C/C(=O)N(C)C`, the outcome was inactive.
Same read-out and setting: to `CCOC(=O)C(C)OC(=O)c1cc(Oc2ccc(C(F)(F)F)cc2Cl)ccc1[N+](=O)[O-]` (stereo not given) belongs “inactive”; to `Clc1nc(Cl)nc(Nc2ccccc2Cl)n1`, “inactive”; to `CCN(CC)C(=O)C(C)Oc1cccc2ccccc12` (stereo not given), “inactive”.
The same measure, in the same setting: the result for `N#CN=C1SCCN1Cc1ccc(Cl)nc1` reads “inactive”; that for `COC(=O)c1c(C(F)F)nc(C(F)(F)F)c(C2=NCCS2)c1CC(C)C`, “inactive”.
With `CCOc1nc(C(Cl)(Cl)Cl)ns1`, the call was inactive.

As usually defined, the AC50 is the concentration at which the activity in the assay is half-maximal.
